# Experimental data reported in PubChem BioAssay (EPA / NIEHS).
# Activity calls are given as the source filed them. How the source made its calls: active means hit-call score of the fitted dose curve at least 0.9, where 1 is the maximum; inactive means score below 0.9.
# Key:
# Details in all cases: mRNA level, 48 h; actives raise or lower the signal
# [1] = read-out: ATP-citrate lyase (ACLY), ACLY (gene 47); assay: LTEA_HepaRG_ACLY: Life Technologies and Expression Analysis (LTEA) Assay for ATP-citrate lyase (ACLY) using HepaRG (AID 2283466)
# Procedure, shortened: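 qRT-PCR readout of ACLY transcript after 48 h chemical treatment of HepaRG cells; expression normalized to three housekeeping genes. Eight-point half-log series, highest 100 uM, 0.5% DMSO vehicle. Gain or loss fitted against DMSO baseline.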
# [2] = read-out: Peroxisomal acyl-coenzyme A oxidase 1 (ACOX1) gene, ACOX1 (gene 51); assay: LTEA_HepaRG_ACOX1: Life Technologies and Expression Analysis (LTEA) Assay for Peroxisomal acyl-coenzyme A oxidase 1 (ACOX1) gene using HepaRG (AID 2283467)
# Procedure, shortened: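 HepaRG, 48 h chemical exposure, 8-pt half-log series from 100 uM top, 0.5% DMSO vehicle, duplicates. Readout: ACOX1 mRNA by Fluidigm qRT-PCR, housekeeping-normalized; bidirectional fit vs DMSO baseline.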
# [3] = read-out: Alkaline Phosphatase, Placental (ALPP) gene, ALPP (gene 250); assay: LTEA_HepaRG_ALPP: Life Technologies and Expression Analysis (LTEA) Assay for Alkaline Phosphatase, Placental (ALPP) gene using HepaRG (AID 2283468);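 on AC50: differentiated human HepaRG liver cells in serum-free induction medium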
# Procedure, shortened: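 Expression of ALPP was quantified by qRT-PCR against three housekeeping genes in human HepaRG cultures treated for 48 h with an eight-point concentration series up to 100 uM. Activity in either direction was fitted relative to 0.5% DMSO.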
# [4] = read-out: Bcl-2 (BAD) gene, BAD (gene 572); assay: LTEA_HepaRG_BAD: Life Technologies and Expression Analysis (LTEA) Assay for Bcl-2 (BAD) gene using HepaRG (AID 2283469)
# Procedure, shortened: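 HepaRG, 48 h exposure, 8-pt half-log curve from 100 uM in 0.5% DMSO, duplicates. Readout: TaqMan qRT-PCR for BAD mRNA, housekeeping-normalised (ACTB/GAPDH/POLR2A); gain or loss fitted against DMSO baseline.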
# [5] = read-out: Bcl-2 (BAX) gene, BAX (gene 581); assay: LTEA_HepaRG_BAX: Life Technologies and Expression Analysis (LTEA) Assay for Bcl-2 (BAX) gene using HepaRG (AID 2283470)
# Procedure, shortened: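 Human HepaRG cells treated in duplicate for 48 h across eight concentrations (max 100 uM, 0.5% DMSO); BAX expression measured by qRT-PCR.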
# [6] = read-out: adenosine kinase (ADK) gene, ADK (gene 132); assay: LTEA_HepaRG_ADK: Life Technologies and Expression Analysis (LTEA) Assay for adenosine kinase (ADK) gene using HepaRG (AID 2283471)
# Procedure, shortened: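 Read-out is ADK transcript level measured by qRT-PCR and normalised to three housekeeping genes. Cells are human HepaRG, dosed for 48 h at up to 100 uM in 0.5% DMSO. Gain or loss of signal is fitted against DMSO controls.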
# [7] = read-out: Alpha-fetoprotein (AFP) gene, AFP (gene 174); assay: LTEA_HepaRG_AFP: Life Technologies and Expression Analysis (LTEA) Assay for Alpha-fetoprotein (AFP) gene using HepaRG (AID 2283472)
# Procedure, shortened: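 Measures AFP mRNA change in HepaRG after 48 h chemical exposure (8 half-log concentrations, highest 100 uM, 0.5% DMSO). Fold change relative to DMSO, fitted in both directions.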
# BCL2L11 (gene 10018) = assay: LTEA_HepaRG_BCL2L11: Life Technologies and Expression Analysis (LTEA) Assay for Bcl-2 (BCL2L11) gene using HepaRG (AID 2283473)
# Procedure, shortened: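 Cells were plated, cultured 48 h, switched to serum-free induction medium, then dosed in duplicate for 48 h at eight half-log concentrations up to 100 uM. Lysates underwent RNA isolation and TaqMan qRT-PCR; gain or loss versus DMSO was fitted.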
# [8] = read-out: Apolipoprotein A-V (APOA5) gene, APOA5 (gene 116519); assay: LTEA_HepaRG_APOA5: Life Technologies and Expression Analysis (LTEA) Assay for Apolipoprotein A-V (APOA5) gene using HepaRG (AID 2283474)
# Procedure, shortened: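 Human liver HepaRG cells are treated 48 h with test chemicals (100 uM top, half-log dilutions, 0.5% DMSO). APOA5 mRNA induction or loss is measured by qRT-PCR relative to vehicle.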
# [9] = read-out: Apoptosis regulator Bcl-2 (Homo sapiens) (UniProt P10415); assay: LTEA_HepaRG_BCL2: Life Technologies and Expression Analysis (LTEA) Assay for Bcl-2 gene using HepaRG (AID 2283475)
# Procedure, shortened: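 Each chemical was tested in duplicate on HepaRG cultures held in serum-free induction medium for 48 h, highest concentration 100 uM with half-log dilutions. Transcript levels came from multiplexed qRT-PCR, normalised to housekeeping genes; activity was scored in either direction relative to DMSO.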
# [10] = read-out: Bcl-2 (BID) gene, BID (gene 637); assay: LTEA_HepaRG_BID: Life Technologies and Expression Analysis (LTEA) Assay for Bcl-2 (BID) gene using HepaRG (AID 2283476)
# Procedure, shortened: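 Assay used HepaRG hepatic cells treated 48 h in serum-free medium with half-log dilutions from 100 uM. Endpoint: BID mRNA, qRT-PCR, normalized to ACTB/GAPDH/POLR2A.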
# Caspase-3 (Homo sapiens) = Caspase-3 (Homo sapiens) (UniProt P42574); assay: LTEA_HepaRG_CASP3: Life Technologies and Expression Analysis (LTEA) Assay for cysteine-aspartic acid protease (CASP3) using HepaRG (AID 2283477)
# Sequence of Caspase-3 (Homo sapiens) (P42574 whole entry, looked up): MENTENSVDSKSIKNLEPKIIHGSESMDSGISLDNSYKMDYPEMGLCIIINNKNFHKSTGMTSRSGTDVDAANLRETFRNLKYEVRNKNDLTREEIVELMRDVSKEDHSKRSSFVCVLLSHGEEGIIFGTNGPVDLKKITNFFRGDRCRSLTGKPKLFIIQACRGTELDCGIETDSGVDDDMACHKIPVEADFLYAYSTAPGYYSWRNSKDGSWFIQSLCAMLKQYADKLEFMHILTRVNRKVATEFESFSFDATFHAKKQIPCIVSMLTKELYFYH
# Procedure, shortened: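 In HepaRG liver cells dosed for 48 h at up to 100 uM (eight-point, duplicate), CASP3 expression changes are scored by qRT-PCR. Activity is fitted in both directions with 0.5% DMSO as baseline.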
# [11] = read-out: Cytochrome P450 (CYP24A1), CYP24A1 (gene 1591); assay: LTEA_HepaRG_CYP24A1: Life Technologies and Expression Analysis (LTEA) Assay for Cytochrome P450 (CYP24A1) using HepaRG (AID 2283478)
# Procedure, shortened: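 Human liver HepaRG cultures receive each chemical for 48 h across an eight-point half-log series topping at 100 uM in 0.5% DMSO. Induction or suppression of CYP24A1 mRNA is scored relative to vehicle after housekeeping-gene normalization.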
# [12] = read-out: Cytochrome P450 (CYP1A2), CYP1A2 (gene 1544); assay: LTEA_HepaRG_CYP1A2: Life Technologies and Expression Analysis (LTEA) Assay for Cytochrome P450 (CYP1A2) using HepaRG (AID 2283479)
# Procedure, shortened: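 Assesses CYP1A2 mRNA in human HepaRG liver cells after 48 h chemical exposure at up to 100 uM. Values come from qRT-PCR with bidirectional curve fitting relative to DMSO.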
# [13] = read-out: cysteine-aspartic acid protease (CASP8), CASP8 (gene 841); assay: LTEA_HepaRG_CASP8: Life Technologies and Expression Analysis (LTEA) Assay for cysteine-aspartic acid protease (CASP8) using HepaRG (AID 2283480)
# Procedure, shortened: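 qRT-PCR readout of CASP8 mRNA, normalized to three housekeeping genes, after 48 h chemical exposure of HepaRG cells; 8-point half-log series, top 100 uM, 0.5% DMSO vehicle. Bidirectional curve fitting against DMSO baseline.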
# [14] = read-out: Cytochrome P450 (CYP2B6), CYP2B6 (gene 1555); assay: LTEA_HepaRG_CYP2B6: Life Technologies and Expression Analysis (LTEA) Assay for Cytochrome P450 (CYP2B6) using HepaRG (AID 2283481)
# Procedure, shortened: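 Using 48 h treatment of HepaRG cells in serum-free induction medium, concentrations spanned half-log steps from 100 uM in 0.5% DMSO vehicle. CYP2B6 mRNA induction or loss is scored by qRT-PCR against DMSO.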
# [15] = read-out: Cytochrome P450 2C19 (Homo sapiens) (UniProt P33261); assay: LTEA_HepaRG_CYP2C19: Life Technologies and Expression Analysis (LTEA) Assay for CYP2C19 using HepaRG (AID 2283482)
# Procedure, shortened: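 Human HepaRG liver cells received test chemicals for 48 h (highest 100 uM, half-log dilutions in 0.5% DMSO). CYP2C19 mRNA induction or loss is read by multiplexed qRT-PCR and fitted in both directions versus vehicle.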
# CYP2C9 (gene 1559) = assay: LTEA_HepaRG_CYP2C9: Life Technologies and Expression Analysis (LTEA) Assay for CYP2C9 using HepaRG (AID 2283484)
# Procedure, shortened: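 HepaRG, 48 h dosing, 8-pt half-log series, top 100 uM, 0.5% DMSO vehicle. Read-out: CYP2C9 transcript by TaqMan qRT-PCR, housekeeping-normalized (ACTB/GAPDH/POLR2A). Gain or loss fitted vs DMSO baseline.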
# CYP2E1 (gene 1571) = assay: LTEA_HepaRG_CYP2E1: Life Technologies and Expression Analysis (LTEA) Assay for CYP2E1 using HepaRG (AID 2283485)
# Procedure, shortened: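 Assay uses 48 h exposure of HepaRG hepatic cells, eight concentrations to 100 uM. Expression of CYP2E1 is quantified by TaqMan qRT-PCR with ACTB, GAPDH and POLR2A normalization; curves fitted in both directions relative to vehicle.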
# CYP2C8 (gene 1558) = assay: LTEA_HepaRG_CYP2C8: Life Technologies and Expression Analysis (LTEA) Assay for CYP2C8 using HepaRG (AID 2283483)
# Procedure, shortened: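 HepaRG (human liver line), 48 h chemical exposure, 8-pt half-log series from 100 uM, 0.5% DMSO vehicle. Readout: CYP2C8 transcript by qRT-PCR, housekeeping-normalized. Bidirectional fit vs DMSO baseline.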
# Sequence of Apoptosis regulator Bcl-2 (Homo sapiens) (P10415 whole entry, looked up): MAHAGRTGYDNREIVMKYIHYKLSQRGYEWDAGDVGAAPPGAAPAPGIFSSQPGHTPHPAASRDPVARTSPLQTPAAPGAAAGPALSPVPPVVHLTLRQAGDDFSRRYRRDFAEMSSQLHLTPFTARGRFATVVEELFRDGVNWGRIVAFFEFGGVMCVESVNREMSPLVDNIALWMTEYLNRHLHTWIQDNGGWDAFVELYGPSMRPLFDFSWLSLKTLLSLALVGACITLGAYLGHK
# Sequence of Cytochrome P450 2C19 (Homo sapiens) (P33261 whole entry, looked up): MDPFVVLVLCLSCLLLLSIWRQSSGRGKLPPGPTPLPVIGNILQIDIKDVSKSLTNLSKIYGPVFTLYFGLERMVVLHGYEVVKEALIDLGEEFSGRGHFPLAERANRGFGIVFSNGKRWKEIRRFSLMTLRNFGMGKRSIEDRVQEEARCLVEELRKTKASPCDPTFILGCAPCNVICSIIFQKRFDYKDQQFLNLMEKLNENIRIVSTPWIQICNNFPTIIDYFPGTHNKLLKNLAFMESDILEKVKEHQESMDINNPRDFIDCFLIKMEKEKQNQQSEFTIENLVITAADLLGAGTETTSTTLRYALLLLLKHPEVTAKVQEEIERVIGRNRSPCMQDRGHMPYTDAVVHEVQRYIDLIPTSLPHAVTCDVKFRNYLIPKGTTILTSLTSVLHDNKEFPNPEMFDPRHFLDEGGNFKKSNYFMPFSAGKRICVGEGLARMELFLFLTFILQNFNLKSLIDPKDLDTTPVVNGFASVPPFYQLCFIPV
compound,measurement,setting,value
Clc1ccc(C(Cl)(Cl)Cl)cc1,outcome,[1],inactive
same,outcome,[2],inactive
same,outcome,[3],inactive
same,outcome,[4],inactive
same,outcome,[5],inactive
same,outcome,[6],inactive
same,outcome,[7],inactive
same,outcome,BCL2L11 (gene 10018),inactive
same,outcome,[8],inactive
same,outcome,[9],inactive
same,outcome,[10],inactive
same,outcome,Caspase-3 (Homo sapiens),inactive
same,outcome,[11],inactive
same,outcome,[12],inactive
same,outcome,[13],inactive
same,outcome,[14],inactive
same,outcome,[15],inactive
same,outcome,CYP2C9 (gene 1559),inactive
same,outcome,CYP2E1 (gene 1571),inactive
Cc1cc2c3c(c1)C(c1ccccc1)=N[C@@H](NC(=O)c1ccncc1)C(=O)N3CC2,AC50,[1],74.3 µM (active)
same,outcome,[2],inactive
same,AC50,[3],10.3 µM (active)
same,outcome,[4],inactive
same,outcome,[5],inactive
same,outcome,[6],inactive
same,AC50,[7],50 µM (active)
same,outcome,BCL2L11 (gene 10018),inactive
same,AC50,[8],62.5 µM (active)
same,outcome,[9],inactive
same,outcome,[10],inactive
same,outcome,Caspase-3 (Homo sapiens),inactive
same,outcome,[11],inactive
same,AC50,[12],23.1 µM (active)
same,outcome,[13],inactive
same,outcome,[14],inactive
same,AC50,[15],3.58 µM (active)
same,outcome,CYP2C8 (gene 1558),inactive
same,outcome,CYP2C9 (gene 1559),inactive
same,AC50,CYP2E1 (gene 1571),17.9 µM (active)
ClC1=C(Cl)[C@]2(Cl)[C@@H]3[C@@H](Cl)[C@H]4O[C@H]4[C@@H]3C1(Cl)C2(Cl)Cl,AC50,[1],75 µM (active)
same,outcome,[2],inactive
same,outcome,[3],inactive
same,outcome,[4],inactive
same,outcome,[5],inactive
same,outcome,[6],inactive
same,AC50,[7],21.9 µM (active)
same,outcome,BCL2L11 (gene 10018),inactive
same,outcome,[8],inactive
same,outcome,[9],inactive
same,outcome,[10],inactive
same,outcome,Caspase-3 (Homo sapiens),inactive
same,outcome,[11],inactive
same,outcome,[12],inactive
same,outcome,[13],inactive
same,AC50,[14],0.526 µM (active)
same,AC50,[15],1.21 µM (active)
same,outcome,CYP2C8 (gene 1558),inactive
same,outcome,CYP2C9 (gene 1559),inactive
same,AC50,CYP2E1 (gene 1571),25.5 µM (active)
Cc1ccc(O)c(C)c1,outcome,[1],inactive
same,outcome,[2],inactive
same,outcome,[3],inactive
same,outcome,[4],inactive
same,outcome,[5],inactive
same,outcome,[6],inactive
same,outcome,[7],inactive
same,outcome,BCL2L11 (gene 10018),inactive
same,outcome,[8],inactive
same,outcome,[9],inactive
same,outcome,[10],inactive
same,outcome,Caspase-3 (Homo sapiens),inactive
same,outcome,[11],inactive
same,outcome,[12],inactive
same,outcome,[13],inactive
same,outcome,[14],inactive
same,outcome,[15],inactive
same,outcome,CYP2C9 (gene 1559),inactive
same,outcome,CYP2E1 (gene 1571),inactive
CC1=C2C[C@H]3[C@@H](CC=C4C[C@@H](O)CC[C@@]43C)[C@@H]2CC[C@]12O[C@@H]1C[C@H](C)CN[C@H]1[C@H]2C,outcome,[1],inactive
same,outcome,[2],inactive
same,outcome,[3],inactive
same,outcome,[4],inactive
same,outcome,[5],inactive
same,outcome,[6],inactive
same,outcome,[7],inactive
same,outcome,BCL2L11 (gene 10018),inactive
same,outcome,[8],inactive
same,outcome,[9],inactive
same,outcome,[10],inactive
same,outcome,Caspase-3 (Homo sapiens),inactive
same,outcome,[11],inactive
same,outcome,[12],inactive
same,outcome,[13],inactive
same,outcome,[14],inactive
same,outcome,[15],inactive
same,outcome,CYP2C9 (gene 1559),inactive
same,outcome,CYP2E1 (gene 1571),inactive
CCCCCCCCCC[N+](C)(C)CCCCCCCCCC,outcome,[1],inactive
same,AC50,[2],76.4 µM (active)
same,AC50,[3],90.5 µM (active)
same,outcome,[4],inactive
same,AC50,[5],60.3 µM (active)
same,AC50,[6],79.1 µM (active)
same,outcome,[7],inactive
same,outcome,BCL2L11 (gene 10018),inactive
same,outcome,[8],inactive
same,outcome,[9],inactive
same,outcome,[10],inactive
same,AC50,Caspase-3 (Homo sapiens),75.9 µM (active)
same,outcome,[11],inactive
same,outcome,[12],inactive
same,outcome,[13],inactive
same,outcome,[14],inactive
same,outcome,[15],inactive
same,outcome,CYP2C8 (gene 1558),inactive
same,AC50,CYP2C9 (gene 1559),60 µM (active)
same,outcome,CYP2E1 (gene 1571),inactive
